# In PubChem BioAssay AID1053174 (Broad Institute, 2014):
# The whole screen tested about 1,500 compounds, of which about 140 (9.3%) were called active. The rule behind the calls is not given here. Not all results are given here.
# Assay: AlphaScreen signal interference with preloaded methylated product, dose response, artefact control for NSD2 inhibitor project, biochemical, cherry-picked samples (AID 1053174)
# Conditions: AlphaScreen artifact counterscreen, preloaded methylated H4 peptide; series mostly up to 10 µM
row,SMILES,AC35
1,CC(=O)N(C1=C(Cl)C(=O)c2ccccc2C1=O)c1ccc(C(=O)O)cc1,inactive
2,Cc1[nH][nH]c(=O)c1C(c1ccc(-c2ccc(Cl)cc2)o1)c1c(C)[nH][nH]c1=O,inactive
3,O=C(Cn1cc(C(F)(F)F)ccc1=O)Nc1ccc2c(c1)OCCO2,inactive
4,CCN(CC)S(=O)(=O)c1ccc(N2CCN(C)CC2)c(NC(=O)Nc2ccccc2F)c1,inactive
5,COCC(C)n1c(SCC(=O)NC2CCCCC2C)nc2ccccc2c1=O (stereo unspecified),inactive
6,Cc1ccc(S(=O)(=O)/N=C2\C=C(NS(=O)(=O)c3ccc(C)cc3)C(=O)c3ccccc32)cc1,9.17 µM (active)
7,Cc1sc2ncnc(SCC(=O)Nc3ccc(CN4CCCC4)cc3)c2c1C,inactive
8,C/C(=N/NC(=O)CCc1ccccc1)c1ccco1,inactive
9,C=CCNCCCCOc1ccccc1,inactive
10,CC1CCN(CCC(=O)Nc2ccccc2)CC1,inactive
11,O=C1C(Cl)=C(Oc2ccccc2)C(=O)c2ccccc21,inactive
12,O=C1C=CC(=O)N1c1ccc(N2CCCCC2)cc1,inactive
13,COC(=O)CCCCC1=CCC2C(=O)C=C(O)C2C1 (stereo unspecified),inactive
14,COc1ccc(NC(=O)C2Cc3c(-c4ccc(Cl)cc4)ccnc3O2)cc1 (stereo unspecified),inactive
15,C=CCn1c(=NC(=O)c2ccc(S(=O)(=O)N3CCCC3)cc2)sc2cc(NC(C)=O)ccc21,inactive
16,O=C(CN1C(=O)c2ccc([N+](=O)[O-])cc2C1=O)Nc1nnc(C2CC2)s1,inactive
17,O=C(/C=C/c1ccc(Cl)cc1Cl)NCc1ccco1,inactive
18,O=C(CSc1nnc(-c2ccccc2O)o1)NC1CCCCC1,inactive
19,CCOc1ccccc1Nc1nnc(SCc2ccc(C(=O)OC)o2)s1,inactive
20,COc1cc(C(=O)Nn2c(O)c(C3=c4ccccc4=NC3=O)sc2=S)ccc1O,inactive
21,O=[N+]([O-])c1ccccc1Nc1ccc(O)cc1,inactive
22,COC(=O)c1nc(NC(=O)c2ccccc2)n[nH]1,inactive

row,SMILES,AC35
1,CN(C(=O)CN1C(=O)S/C(=C\c2ccccc2F)C1=O)C1CCS(=O)(=O)C1 (stereo unspecified),inactive
2,C(=N/Nc1cc(N2CCOCC2)nc(N2CCOCC2)n1)/c1ccccc1,inactive
3,Clc1ccc(C2=CSC3=Nc4cccc5cccc(c45)N23)cc1,inactive
4,COC(=O)[C@H](Cc1ccccc1)NC(=O)Nc1ccc(S(N)(=O)=O)cc1,inactive
5,CS(=O)(=O)N(CC(=O)NCc1ccco1)c1ccc2c(c1)OCO2,inactive
6,O=C(NCc1ccco1)c1nc(-c2ccccc2)n(-c2ccccc2)n1,inactive
7,COc1ccc(OC)c(-c2csc(-c3cccs3)n2)c1,inactive
8,Cc1[nH]n(-c2ccccc2)c(=O)c1N=Nc1ccccc1C(=O)N1CCCCC1,inactive
9,COc1ccc(S(=O)(=O)N2CCCC(C(=O)NCCCn3ccnc3)C2)cc1OC (stereo unspecified),inactive
10,C=CCc1cccc2cc(C(=O)Nc3ccc(NC(C)=O)cc3)c(=O)oc12,inactive
11,Cc1ccc(/C=N/NC(=O)c2cc3ccccc3cc2O)o1,inactive
12,CCOc1ccc(C(CC(=O)O)NC(=O)C23CC4CC(CC(C4)C2)C3)cc1OC (stereo unspecified),inactive
13,Cc1ccc(S(=O)(=O)N(C)C)cc1NC(=O)/C=C/c1cccs1,inactive
14,CCN(CC)CCCNC(=O)c1cc(-c2cccc(Cl)c2)on1,inactive
15,N#Cc1ccc(CSc2ncccn2)cc1,inactive
16,Cc1cc(=O)[nH]c(N/N=C/c2c(C)nn(-c3ccccc3Cl)c2Cl)n1,inactive
17,Cc1ccccc1-n1nc(C)c2c1N=C1C(Cl)=CC(Cl)=CN1C2c1ccc(C(=O)O)cc1 (stereo unspecified),inactive
18,O=C1Nc2cc(C(=O)N3CCC(N4CCCCC4)CC3)ccc2S/C1=C\c1ccccc1,inactive
19,COc1ccc(NC(=O)Cn2nnc(C(=O)NCCc3ccc(OC)c(OC)c3)c2N)cc1,inactive
20,NC1=CC(=O)C(=O)c2cccnc21,inactive
21,O=c1ccc2c(-c3ccccc3S(=O)(=O)O)c3ccc(O)c(O)c3oc-2c1O,0.557 µM (active)
22,CCOC(=O)c1c(C)[nH]c2c1-c1ccccc1C(=O)C2=O,inactive

row,SMILES,AC35
1,Cn1ncc2c(Nc3cccc4ccccc34)ncnc21,inactive
2,O=c1[nH]c(CN2CCOCC2)nc2cc(Cl)ccc12,inactive
3,Cc1cccc(OCCC(=O)Nc2ccccc2C(N)=O)c1,inactive
4,CC(C)(C)CC(=O)Nc1nnc(SCC(=O)NCc2cccs2)s1,inactive
5,Oc1ccc(CNc2ccccc2O)cc1,inactive
6,O=C(CNC(=O)c1ccccc1)Oc1ccc([N+](=O)[O-])cc1,inactive
7,CCC1=[N+]([O-])C(C)(/C(C)=N\O)N(O)C1(C)C (stereo unspecified),inactive
8,Cc1ccc(-c2ccc(/C=N/NC(=O)CN3CCOCC3)o2)cc1[N+](=O)[O-],inactive
9,Cc1ccc(C(=O)Cn2cc([N+](=O)[O-])nc2C)cc1,inactive
10,CCN(CC)CCCC(C)n1c2nc(=O)[nH]c(=O)c-2nc2cc(Cl)ccc21 (stereo unspecified),inactive
11,CCN1CCCC1CNc1ncnc2c1[nH]c1ccc(F)cc12 (stereo unspecified),inactive
12,CC(=O)c1cc(-c2ccccc2)n(CC(=O)NC2CCCCC2)c1C,inactive
13,Cc1ccnc(N2CCC(C(=O)NC3CCCCCC3)CC2)n1,inactive
14,Cc1[nH][nH]c(=O)c1C(c1ccc2c(c1)OCO2)c1c(C)[nH][nH]c1=O,inactive
15,CCNC(=O)C1(C)CCCN(C(=O)c2ccc3ccccc3n2)C1 (stereo unspecified),inactive
16,Cc1c(CC(=O)N2CCN(C(=O)C3COc4ccccc4O3)CC2)c(=O)oc2c(O)c(O)ccc12 (stereo unspecified),inactive
17,CCN(CC)CCOc1ccc2c(c1)C(=NNC(=O)c1ccccn1)c1cc(OCCN(CC)CC)ccc1-2,inactive
18,CCOC(=O)c1c(C)[nH]c(C(=O)NCCN2CCOCC2)c1C,inactive
19,CCOC(=O)c1nnn(-c2nonc2OC)c1-c1ccccc1,inactive
20,COc1ccccc1N(C)S(=O)(=O)c1ccc(C(=O)NC2CCCCCC2)cc1,inactive
21,CCOc1cc(/C=C/C(=O)OCC(=O)NCCN2C(=O)CSC2=O)ccc1OCC(C)C,inactive
22,O=C(NNC(=O)c1ccc(Cl)nc1)c1ccc(Br)cc1,inactive
